According to PubChem BioAssay (NCATS):
Inconclusive results are not listed. Where a call stands in place of a potency, no number is given. Active and inactive are the calls of the source. Calls come from the whole dose curve; as a rule, active = well fitted inhibition curve with a large enough effect; inconclusive = small, poorly fitted or top-dose-only effect; inactive = flat fitted curve, though single readings scatter.

How the values were obtained:
Experiment in all cases: qHTS profiling for inhibitors of Plasmodium falciparum proliferation (AID 504749); note: nearly all actives have a fitted effect of over 60% in size
Details in all cases: P. falciparum in erythrocytes, SYBR Green DNA, 72 h; series mostly up to 28.7 µM
[1] = tested on: CP256
Outline: (§1)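 Three-day growth assay of blood-stage parasites in erythrocytes (0.3% parasitemia, 2.5% hematocrit) at 37 C, 5% CO2, quantified by SYBR Green DNA staining after overnight detergent lysis.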

[2] = tested on: CP260
Outline: as §1

[3] = tested on: CP262
Outline: as §1

[4] = tested on: CP265
Outline: as §1

[5] = tested on: CP266
Outline: as §1

[6] = tested on: CP268
Outline: as §1

[7] = tested on: CP269
Outline: as §1

[8] = tested on: CP286
Outline: as §1

[9] = tested on: CP291
Outline: as §1

[10] = tested on: CP297
Outline: as §1

[11] = tested on: CP305
Outline: as §1

[12] = tested on: CP315
Outline: as §1

[13] = tested on: CP325
Outline: as §1

[14] = tested on: CP329
Outline: as §1

[15] = tested on: CP335
Outline: as §1

[16] = tested on: DFO2036
Outline: as §1

[17] = tested on: DIV14
Outline: as §1

[18] = tested on: DIV17
Outline: as §1

[19] = tested on: DIV30
Outline: as §1

[20] = tested on: Dd2
Outline: as §1
Potency is the fitted concentration of half-maximal effect.

Compound	Potency [1]	Potency [2]	Potency [3]	Potency [4]	Potency [5]	Potency [6]	Potency [7]	Potency [8]	Potency [9]	Potency [10]	Potency [11]	Potency [12]	Potency [13]	Potency [14]	Potency [15]	Potency [16]	Potency [17]	Potency [18]	Potency [19]	Potency [20]
Nc1ccncc1	inactive	inactive	inactive	inactive	inactive	inactive	inactive	inactive	inactive	inactive	inactive	inactive	inactive	inactive	inactive	inactive	inactive	inactive	inactive	inactive
CCC(COC(=O)c1cc(OC)c(OC)c(OC)c1)(c1ccccc1)N(C)C (stereo not given)	inactive	inactive	inactive	inactive	inactive	inactive	inactive	inactive	inactive	inactive	inactive	inactive	inactive	inactive	inactive	inactive	inactive	inactive	inactive	inactive
CCCC(C)(COC(N)=O)COC(=O)NC(C)C (stereo not given)	inactive	inactive	inactive	inactive	inactive	inactive	inactive	inactive	inactive	inactive	inactive	inactive	inactive	inactive	inactive	inactive	inactive	inactive	inactive	inactive
O=P1(NCCCl)OCCCN1CCCl (stereo not given)	inactive	inactive	inactive	inactive	inactive	inactive	inactive	inactive	inactive	inactive	inactive	inactive	inactive	inactive	inactive	inactive	inactive	inactive	inactive	inactive
Cc1ncc(CNC(=O)N(CCCl)N=O)c(N)n1	inactive	inactive	inactive	inactive	inactive	inactive	inactive	inactive	inactive	inactive	inactive	inactive	inactive	inactive	inactive	inactive	inactive	inactive	inactive	inactive
NCC(CC(=O)O)c1ccc(Cl)cc1 (stereo not given)	inactive	inactive	inactive	inactive	inactive	inactive	inactive	inactive	inactive	inactive	inactive	inactive	inactive	inactive	inactive	inactive	inactive	inactive	inactive	inactive
CC1OC(C)OC(C)O1 (stereo not given)	inactive	inactive	inactive	inactive	inactive	inactive	inactive	inactive	inactive	inactive	inactive	inactive	inactive	inactive	inactive	inactive	inactive	inactive	inactive	inactive
CC[C@@H](CO)NC(=O)[C@@H]1C=C2c3cccc4[nH]cc(c34)C[C@H]2N(C)C1	inactive	inactive	inactive	inactive	inactive	inactive	inactive	inactive	inactive	inactive	inactive	inactive	inactive	inactive	–	inactive	inactive	inactive	inactive	inactive
CCOC(=O)C1(c2ccccc2)CCN(CCC(C#N)(c2ccccc2)c2ccccc2)CC1	1.58 µM (active)	3.55 µM (active)	5.36 µM (active)	2.51 µM (active)	6.01 µM (active)	3.79 µM (active)	4.26 µM (active)	2.82 µM (active)	4.26 µM (active)	5.36 µM (active)	4.78 µM (active)	4.78 µM (active)	4.26 µM (active)	3.79 µM (active)	3.38 µM (active)	2.82 µM (active)	4.78 µM (active)	6.75 µM (active)	6.75 µM (active)	8.91 µM (active)
CC[N+]1(C)CCCC(OC(=O)C(O)(c2ccccc2)c2ccccc2)C1 (stereo not given)	inactive	inactive	inactive	inactive	inactive	inactive	inactive	inactive	inactive	inactive	inactive	inactive	inactive	inactive	inactive	inactive	inactive	inactive	inactive	inactive
CCOP(=S)(OCC)Oc1cc(C)nc(C(C)C)n1	inactive	inactive	inactive	inactive	inactive	inactive	inactive	inactive	inactive	inactive	inactive	inactive	inactive	inactive	inactive	inactive	inactive	inactive	inactive	inactive
CC(=O)Nc1cc([As](=O)(O)O)ccc1O	inactive	inactive	inactive	inactive	inactive	inactive	inactive	inactive	inactive	inactive	inactive	inactive	inactive	inactive	inactive	inactive	inactive	inactive	inactive	inactive
CCN(C(C)=O)c1cccc(-c2ccnc3c(C#N)cnn23)c1	inactive	inactive	inactive	inactive	inactive	inactive	inactive	inactive	inactive	–	inactive	inactive	inactive	inactive	inactive	inactive	–	inactive	inactive	inactive
Oc1cccc2cccnc12	inactive	inactive	inactive	inactive	inactive	inactive	inactive	inactive	inactive	inactive	inactive	inactive	inactive	inactive	inactive	inactive	inactive	inactive	inactive	inactive
Clc1ccc(COC(Cn2ccnc2)c2ccc(Cl)cc2Cl)cc1 (stereo not given)	7.08 µM (active)	2.51 µM (active)	4.78 µM (active)	2.51 µM (active)	–	15.1 µM (active)	4.78 µM (active)	3.98 µM (active)	7.57 µM (active)	3.79 µM (active)	13.5 µM (active)	15.1 µM (active)	9.53 µM (active)	10.7 µM (active)	4.26 µM (active)	2.51 µM (active)	1.9 µM (active)	1.51 µM (active)	1.69 µM (active)	2.82 µM (active)
CCCC1CCCCN1 (stereo not given)	inactive	inactive	inactive	inactive	–	inactive	inactive	inactive	inactive	inactive	inactive	inactive	inactive	inactive	inactive	inactive	inactive	inactive	inactive	inactive
O=C(O)c1ccc2[nH]cc(CCCCN3CC=C(c4ccccc4)CC3)c2c1	inactive	inactive	inactive	inactive	inactive	inactive	inactive	inactive	inactive	–	inactive	inactive	inactive	inactive	inactive	inactive	–	inactive	inactive	inactive
O=C(NC(O)C(Cl)(Cl)Cl)NC(O)C(Cl)(Cl)Cl (stereo not given)	inactive	inactive	inactive	inactive	inactive	inactive	inactive	inactive	inactive	inactive	inactive	inactive	inactive	inactive	inactive	inactive	inactive	inactive	inactive	inactive
C#CCOC(C(=O)OCCN(C)C)(c1ccccc1)c1ccccc1	inactive	inactive	inactive	inactive	inactive	inactive	inactive	inactive	inactive	inactive	inactive	inactive	inactive	inactive	–	inactive	inactive	–	inactive	–
NCCc1cc(O)c(O)cc1O	inactive	inactive	inactive	inactive	inactive	inactive	inactive	inactive	inactive	inactive	inactive	inactive	inactive	inactive	inactive	inactive	inactive	inactive	inactive	–
CN1C(=S)CN=C(c2ccccc2)c2cc(Cl)ccc21	inactive	inactive	inactive	inactive	inactive	inactive	inactive	inactive	inactive	inactive	inactive	inactive	inactive	inactive	inactive	inactive	inactive	inactive	inactive	inactive
Oc1ccccc1-c1ccccc1	inactive	inactive	inactive	inactive	inactive	inactive	inactive	inactive	inactive	inactive	inactive	inactive	inactive	inactive	inactive	inactive	inactive	inactive	inactive	inactive
NCC1(CC(=O)O)CCCCC1	inactive	inactive	inactive	inactive	inactive	inactive	inactive	inactive	inactive	inactive	inactive	inactive	inactive	inactive	–	inactive	inactive	inactive	inactive	inactive
NN=C(N)N	inactive	inactive	inactive	inactive	inactive	inactive	inactive	inactive	inactive	inactive	inactive	inactive	inactive	inactive	inactive	inactive	inactive	inactive	inactive	inactive
CC(C)CC(N(C)C)C1(c2ccc(Cl)cc2)CCC1 (stereo not given)	inactive	inactive	inactive	inactive	inactive	inactive	inactive	inactive	inactive	inactive	inactive	inactive	inactive	inactive	inactive	inactive	inactive	inactive	inactive	inactive
C[C@]12C/C(=C/O)C(=O)C[C@@H]1CC[C@@H]1[C@@H]2CC[C@@]2(C)[C@H]1CC[C@]2(C)O	inactive	inactive	inactive	inactive	inactive	inactive	inactive	inactive	–	inactive	inactive	inactive	inactive	inactive	inactive	inactive	–	–	inactive	inactive
